High-throughput results deposited in PubChem BioAssay by National Center for Advancing Translational Sciences (NCATS).
The full list was thinned out, with hits kept by preference.
TbPYK inhibitor: blocks Trypanosoma brucei pyruvate kinase. Q57TT1. TbPYK enzyme, Kinase-Glo Plus ATP luminescence, 45 min. Potency, µM (top dose mostly 76.8 µM), for inactives: top-dose activity, negative = inhibition, most hits filed as inhibitors. 410,000 compounds, 0.12% hits; note: potency is the fitted concentration of half-maximal effect; % is set by controls: 0 for no effect and ±100 for the full control effect; nearly all actives have a fitted effect of over 50% in size
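TbPYK + substrate in 50 mM TEA pH 7.2, 100 mM KCl, 10 mM MgCl2, 0.05% BSA, 0.01% Tween-20; cpd pinned; ADP 130 uM final; 45 min RT; Kinase-Glo Plus 10 min; luminescence endpoint.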
Giardia FBPA inh: blocks Giardia fructose-bisphosphate aldolase activity; 290,000 compounds, 0.71% hits; AID 2451; purified Giardia FBPA; A8B2U2; Potency, µM (top dose mostly 59.6 µM), for the others: at the highest dose activity, negative = inhibition, actives largely listed as inhibitors; note: potency is the fitted concentration of half-maximal effect; % is set by controls: 0 for no effect and ±100 for the full control effect; nearly all actives have a fitted effect of over 55% in size
Target sequence (A8B2U2 whole entry, looked up): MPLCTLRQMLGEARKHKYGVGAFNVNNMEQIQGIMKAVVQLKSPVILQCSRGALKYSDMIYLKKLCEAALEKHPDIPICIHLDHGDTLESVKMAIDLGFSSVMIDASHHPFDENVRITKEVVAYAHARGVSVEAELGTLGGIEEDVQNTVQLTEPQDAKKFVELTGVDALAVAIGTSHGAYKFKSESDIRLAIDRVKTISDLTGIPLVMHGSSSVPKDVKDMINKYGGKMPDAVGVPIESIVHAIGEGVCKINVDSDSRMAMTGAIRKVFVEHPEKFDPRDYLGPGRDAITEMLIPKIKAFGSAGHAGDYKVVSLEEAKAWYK
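40 nM FBPA preincubated 10 min at RT with compound (up to 57.5 uM final), then substrate plus GAPDH/TPI/NAD/arsenate coupling and diaphorase/resazurin added. Fluorescence read after 20 min at RT, 525/598 nm.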
Shiga toxin inh: inhibitors of Shiga toxin in Vero cells | Vero cells, Shiga toxin protein synthesis inhibition reporter | inhibition, % at 38.7 µM | 290,000 compounds, 9.2% hits; in the data active = inhibition mostly above about 28%, no sharp cut-off; inactive = mostly below about 43%; note: 0% is about no effect
CHX counter: counter-screen for Shiga toxin inhibitors: cycloheximide protein synthesis inhibition; cell reporter, cycloheximide protein synthesis inhibition counterscreen; max response, %; 300,000 compounds, 12% hits; in the data active = max response mostly above about 13%, no sharp cut-off; inactive = mostly below about 14%; note: read at 38.3 µM for the half of the compounds with a filed dose; 0% is about no effect
LmPK inhibitor: LmPK (Leishmania mexicana) enzyme inhibition | Potency, µM (series often up to 57.5 µM), for the others: top-dose activity change, negative = inhibition, most hits filed as inhibitors | 290,000 compounds, 0.37% hits | AID 1721 | Q27686 | purified LmPK, Kinase-Glo ATP luminescence, 1 h; note: potency is the fitted concentration of half-maximal effect; % is set by controls: 0 for no effect and ±100 for the full control effect
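Kinase-Glo luminescence read after 1 h RT reaction of 0.1 nM LmPK with 0.5 mM PEP and 0.1 mM ADP. Activity scaled between uninhibited and enzyme-free controls.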
RE007 growth inh: less growth of the S. pombe RE007 Vpr strain; S. pombe RE007 Vpr strain, BacTiter-Glo ATP luminescence, 24 h; Potency, µM (top dose mostly 92.2 µM), for the others: at the highest dose activity change, negative = less growth, usual class: inhibitors; 360,000 compounds, 0.21% hits; AID 651644; active = well fitted falling curve with a large enough effect; inconclusive = small, poorly fitted or top-dose-only effect; inactive = no such curve, though single readings can be large or run the other way; note: potency is the fitted concentration of half-maximal effect; % is set by controls: 0 for no effect and ±100 for the full control effect; nearly all actives have a fitted effect of over 50% in size
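Fission yeast strain RE007, carrying one chromosomally integrated HIV-1 vpr copy, was seeded at OD 0.01 in PMG+AL medium with 23 nL pinned compound. After 24 h at 30 °C and 99% humidity, viability was read by BacTiter-Glo luminescence.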
An asterisk follows results filed as active; u = inconclusive; x = no result given; [ ] = dose if it differs, or a comment. Unless noted, calls come from the whole dose curve; as a rule, active = well fitted curve in the direction sought with a large enough effect; inconclusive = small, poorly fitted or top-dose-only effect, or another doubt; inactive = no such curve, though single readings can be large; an effect the other way counts as inactive or inconclusive.

SMILES	TbPYK inhibitor	Giardia FBPA inh	Shiga toxin inh	CHX counter	LmPK inhibitor	RE007 growth inh
CCC(CC)C(=O)Nc1ccc(Nc2ccccc2)cc1	-7%	0%	28	19*	3%	-4%
O=C(Cn1cc(C(F)(F)F)ccc1=O)Nc1ccccc1	0%	0%	44*	12*	6%	-9%
NNC(=O)[C@H](Cc1ccccc1)NC(=O)Nc1ccc2c(c1)OCCO2	1%	1%	-3	2	4%	3%
COc1ccc(C(=O)c2oc3ccc(OC)cc3c2NC(C)=O)cc1	-2%	-1%	-4	0	-1%	0%
CCOc1ccc2nc(NC(=O)CN3CCN(CC)CC3)sc2c1	6%	u	17	12	0%	1%
Cc1nc(SCC(=O)Nc2nc3ccccc3s2)c(C#N)c(C)c1C	u	-3%	34	29*	6%	11%
O=C(COC(=O)C1CC1)Nc1ccc(N=Nc2ccccc2)cc1	-7%	2%	79*	66*	2%	7%
Nc1nccc(-c2cc(-c3ccc(Cl)cc3Cl)no2)n1	-6%	6%	54*	42*	-21%	u
O=C1N=C2N(CCN3CCCCC3)c3ccccc3N2/C1=C\c1ccc([N+](=O)[O-])o1	x	0%	-23	-2	-7%	x
O=C(COC(=O)Cc1ccc2c(c1)OCCO2)Nc1ccc(S(=O)(=O)N2CCCC2)cc1	4%	-1%	-31	-5	3%	-11%
CC(C)(C)S(=O)N1Cc2cc(C(=O)NCC(F)(F)F)nc(-c3cccc(-c4cccc(F)c4)c3)c2[C@H]1CCO (stereo partly specified)	-3%	x	x	x	x	6%
CC(C)[C@H](NS(=O)(=O)c1ccc2c(c1)OCCO2)C(=O)OCC(=O)Nc1ccccc1	0%	0%	45	14*	1%	-3%
COC(=O)[C@H](CC(C)C)N(Cc1ccccc1)S(=O)(=O)N(Cc1ccc(OC)cc1)[C@@H](CC(C)C)C(=O)OC	2%	x	x	x	x	0%
CC(=O)c1ccc(OCc2cc(C(=O)N3CCCCCCC3)no2)cc1	-2%	x	57*	57*	-8%	13%
Cc1cccc(N(C)C(=O)CSc2nc3ncccc3o2)c1	4%	x	x	x	x	x
Cc1nnc(SCc2ccc(Cl)c(Cl)c2)s1	-10%	2%	22	14*	9%	21%
CCCCOc1ccc(/C(N)=N/O)cc1	5%	4%	82*	43*	-2%	-8%
CN(C)/C=N/c1cnc(C(=O)c2ccc(Cl)cc2)n1C	2%	-8%	83*	45*	4%	-2%
COc1ccc(NC(=O)c2sc3nc(C)cc(C)c3c2N)cc1	1%	5%	43*	34*	-6%	-3%
O=C(/C=C/c1ccco1)Nc1nc(-c2ccc(F)c(F)c2)cs1	-1%	5%	43	18*	1%	13%
Cc1cccc(OCCSc2nnc(-c3ccoc3C)n2C)c1	8%	8%	35	5	0%	3%
Cc1ccc(NC(=O)C2(c3ccccc3)CC2(Cl)Cl)cc1C (stereo unspecified)	-2%	-2%	128*	66*	2%	4%
CN1C(=O)c2ccc(N(C)C)cc2C1=O	-9%	0%	26	7	2%	-4%
O=C(NCCCN1CCOCC1)c1sc2cc(Cl)ccc2c1Cl	-5%	-1%	34	15	-10%	u
Cc1nc2ccc(S(=O)(=O)N(CC(=O)Nc3cccc(Cl)c3)Cc3ccccc3)cc2s1	9%	x	x	x	x	x
SMILES	TbPYK inhibitor	Giardia FBPA inh	Shiga toxin inh	CHX counter	LmPK inhibitor	RE007 growth inh
CC1CCCN(C(=O)c2ccc3c(c2)OCO3)C1 (stereo unspecified)	3%	7%	22	4	2%	5%
CN(c1cccc(NC(=O)COc2ccccc2)c1)S(C)(=O)=O	0%	-3%	75*	43*	1%	2%
NS(=O)(=O)c1cccc(NC(=O)c2cc3ccccc3o2)c1	-17%	-4%	56*	25*	-16%	-16%
Cc1nnc(SCc2cccc([N+](=O)[O-])c2)s1	-4%	-14%	50	18*	1%	8%
O=C(CNCC1CCCO1)Nc1ccc(N2CCCCCC2)cc1 (stereo unspecified)	19%	u	43*	23*	-8%	22%
CCc1cc(Cn2nc(-c3ccccc3)cc2C(=O)NCc2cccc(Br)c2)on1	3%	x	x	x	x	7%
COc1ccccc1-c1cnn2c(NC3CCCC3)cc(C)nc12	-12%	4%	125*	38*	-1%	-14%
CC1=Nc2ccccc2N=C(N)C1c1ccccc1 (stereo unspecified)	-3%	-9%	67*	40*	-3%	u
OC[C@H]1O[C@@H](c2nc(-c3ccc(CN4CCOCC4)cc3)no2)[C@H](O)[C@@H](O)[C@H]1O	0%	x	x	x	x	-9%
C=CCOc1ccc(/C(O)=C2/C(=O)C(=O)N(CCCn3ccnc3)C2c2cccs2)cc1 (stereo unspecified)	4%	25%	137*	49*	7%	11%
CCOc1ccc(/C=N/NC(=O)c2ccncc2)cc1OC	-2%	x	x	x	x	14%
C/C(=N/NS(=O)(=O)c1ccc(Br)cc1)c1cccc(NC(=O)C2CC2)c1	1%	x	x	x	x	18%
COc1ccc(NC(=O)c2sc3nc4c(cc3c2N)CN(C(C)C)CC4)c(OC)c1	-9%	x	x	x	x	x
CCOc1ccccc1/C=C(\NC(=O)c1ccccc1)C(=O)NCCC(=O)O	2%	2%	43*	32	-1%	5%
O=C(NNC(=O)c1ccc(Br)o1)c1csc(N2CCOCC2)n1	-9%	x	x	x	x	10%
[O-]c1c[n+](-c2ccccc2)no1	-7%	0%	6	1	0%	-8%
CCCC(=O)Nc1ccc2oc(-c3ccc(OC)c(Br)c3)nc2c1	0%	1%	65	22*	4%	-11%
COc1cc(/C=C/[N+](=O)[O-])ccc1OC(=O)c1cccnc1	u	-20%	-5	-1	-4%	8.9µM*
COc1ccc(/C(C#N)=C/c2cccnc2)cc1	x	1%	71*	45*	-6%	x
Cc1nn(-c2ccccc2)c(Cl)c1/C=N/NC(N)=O	0%	-5%	33*	27*	1%	10%
COc1ccccc1-c1ccc2ncnc(NCCNC(C)=O)c2c1	x	5%	x	x	x	x
CCOC(=O)C1=C(C)N(c2ccc(OC)cc2)C(=O)/C1=C\c1ccc(O)c(OCC)c1	-25%	u	23	1	32µM*	-2%
Nc1nnnn1/N=C/c1ccc(O)cc1	-8%	5%	-5	7	16µM*	-19%
COc1ccc(OCC(=O)NNC(=O)c2cccc(O)c2)cc1	3%	6%	-8	-2	-4%	6%
COCCCn1cc(CN2CC(N3CCCCC3)CS2(=O)=O)nn1 (stereo unspecified)	2%	x	x	x	x	17%
COc1ccc(S(=O)(=O)NCc2ccc(C(=O)O)cc2)cc1	-11%	6%	-1	-3	3%	7%
CC(=O)c1cccc(NC(=O)NN2CCN(C)CC2)c1	2%	3%	-13	-2	-5%	5%
